The values below come from PubChem BioAssay (NCATS).

Experiment [1] is described as follows: S16 Schwann cell viability assay (CellTiter-Glo assay) (AID 624031).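 Also: native untransfected S16 rat Schwann cells; cellular ATP luminescence as a viability measure; nearly all actives have a fitted effect of over 70% in size.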 The essentials:
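Rat S16 Schwann cells without reporter constructs received compound or DMSO for 24 h at 37 °C under 5% CO2. Cellular ATP was then quantified by CellTiter-Glo luminescence, with vehicle wells defined as 0% activity and cell-free wells as reference.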
On the technique in general: In ATP-based viability assays light output follows the ATP content of the culture.

The nature of experiment [2]: S16 Schwann cell PMP22 intronic element beta-lactamase assay (AID 624044; calls by dose curve; also: nearly all actives have a fitted effect of over 15% in size). Put shortly:
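Beta-lactamase reporter under a PMP22 intronic regulatory element in stable S16 rat Schwann cells; 24 h compound exposure. 460 nm blue signal normalized between DMSO (0%) and potassium clavulanate, with 535 nm FRET tracking viability; curves classed by r2 and response.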

A further experiment deals with CP237. The experiment is described as follows: qHTS profiling for inhibitors of Plasmodium falciparum proliferation (AID 504749). Also: nearly all actives have a fitted effect of over 60% in size. Also: potency is read from the fitted curve at half-maximal effect. Conditions: P. falciparum in erythrocytes, SYBR Green DNA, 72 h; series mostly up to 12.8 µM. The essentials: (§1)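 SYBR Green fluorescence of parasite DNA, read after lysis and overnight dark incubation, measured growth over 72 h in erythrocyte culture at 0.3% parasitemia and 2.5% hematocrit. Data normalised to DMSO and 0.29 uM artemisinin, with plate-drift correction.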

For a further experiment, the system named is CP256. Described as above. Conditions: P. falciparum in erythrocytes, SYBR Green DNA, 72 h; series mostly up to 12.8 µM. The essentials:
as §1

A further experiment concerns CP297. The experiment is described as above. Conditions: P. falciparum in erythrocytes, SYBR Green DNA, 72 h; series mostly up to 12.8 µM. Put shortly: as §1
For the next experiment, the system named is CP315. Described as above. Conditions: P. falciparum in erythrocytes, SYBR Green DNA, 72 h; series mostly up to 12.8 µM. The essentials:
as §1

Another experiment relates to CP329. Described as above. Conditions: P. falciparum in erythrocytes, SYBR Green DNA, 72 h; series mostly up to 12.8 µM. The essentials:
as §1

A further experiment deals with JCK. The experiment is described as above. Conditions: P. falciparum in erythrocytes, SYBR Green DNA, 72 h; series mostly up to 12.8 µM. The essentials: as §1
In another experiment the test system is PC49. Described as above. Conditions: P. falciparum in erythrocytes, SYBR Green DNA, 72 h; series mostly up to 12.8 µM. The essentials:
as §1

The next experiment relates to W2. Described as above. Conditions: P. falciparum in erythrocytes, SYBR Green DNA, 72 h; series mostly up to 12.8 µM. The essentials: as §1
For a further experiment, the system named is 3D7. Described as above. Conditions: P. falciparum in erythrocytes, SYBR Green DNA, 72 h; series mostly up to 12.8 µM. Put shortly:
as §1

A further experiment has as its system AS120. The description is as above. Conditions: P. falciparum in erythrocytes, SYBR Green DNA, 72 h; series mostly up to 12.8 µM. Put shortly:
as §1

In the next experiment the test system is ATS189. The description is as above. Conditions: P. falciparum in erythrocytes, SYBR Green DNA, 72 h; series mostly up to 12.8 µM. The essentials: as §1
For the next experiment, the system named is CP185. The description is as above. Conditions: P. falciparum in erythrocytes, SYBR Green DNA, 72 h; series mostly up to 12.8 µM. The essentials: as §1
The test system of a further experiment is CP191. Described as above. Conditions: P. falciparum in erythrocytes, SYBR Green DNA, 72 h; series mostly up to 12.8 µM. The essentials: as §1
The next experiment relates to CP247. The description is as above. Conditions: P. falciparum in erythrocytes, SYBR Green DNA, 72 h; series mostly up to 12.8 µM. Put shortly: as §1
Another experiment deals with ECU. The experiment is described as above. Conditions: P. falciparum in erythrocytes, SYBR Green DNA, 72 h; series mostly up to 12.8 µM. The essentials:
as §1

The subject of another experiment is N140. The experiment is described as above. Conditions: P. falciparum in erythrocytes, SYBR Green DNA, 72 h; series mostly up to 12.8 µM. The essentials: as §1
The subject of the next experiment is PAD. The description is as above. Conditions: P. falciparum in erythrocytes, SYBR Green DNA, 72 h; series mostly up to 12.8 µM. The essentials:
as §1

The subject of another experiment is TAB113. The description is as above. Conditions: P. falciparum in erythrocytes, SYBR Green DNA, 72 h; series mostly up to 12.8 µM. Put shortly:
as §1

Results filed as inconclusive are left out. Calls of active or inactive are those of the source. Unless noted, calls follow the shape of the dose curve; as a rule, active = well fitted curve in the direction sought with a large enough effect; inconclusive = small, poorly fitted or top-dose-only effect, or another doubt; inactive = no such curve, though single readings can be large; an effect the other way counts as inactive or inconclusive.

With `Cc1cccc(CN2CCN([C@@H](c3ccccc3)c3ccc(Cl)cc3)CC2)c1`, the outcome in experiment [1] was inactive. In addition, the Potency result (in experiment [2]; in the experiment on CP237; in the experiment on CP256; in the experiment with CP297; in the experiment on CP315; with CP329) was “inactive” each time. Also, the Potency entry with JCK and in the experiment with PC49 was “inactive” in each case. Moreover, the Potency in the experiment with W2 is 3.22 µM (active).
In the case of `Cc1cccc(C)c1NC(=O)[C@H](C)N`, in experiment [1], the outcome was inactive. For the same molecule, the Potency result (in [2]; with 3D7; in the experiment with AS120; in the experiment on ATS189; in the experiment on CP185; in the experiment on CP191) was “inactive” throughout. Moreover, the Potency result in the experiment on CP237, in the experiment with CP247, in the experiment on CP256, with ECU, in the experiment with JCK and in the experiment with N140 was “inactive” in each case. In addition, the Potency result in the experiment with PAD, in the experiment on PC49, with TAB113 and with W2 was “inactive” in each case. In the experiment on CP297, the Potency was 5.1 µM (active).
Consider `Cn1nnnc1SCC1=C(C(=O)O)N2C(=O)[C@@H](NC(=O)[C@@H](O)c3ccccc3)[C@@H]2SC1`, for which the result in experiment [1] was inactive. Besides, the Potency result (in experiment [2]; with 3D7; with AS120; with ATS189; in the experiment with CP185; in the experiment on CP191) was “inactive” throughout. The Potency result in the experiment on CP237, in the experiment with CP247, in the experiment with CP256, with CP297, in the experiment on CP315 and in the experiment on CP329 was “inactive” each time. For the same molecule, the Potency entry in the experiment with ECU, in the experiment on JCK, in the experiment with N140, in the experiment with PAD, in the experiment on PC49 and in the experiment with TAB113 was “inactive” throughout. The Potency result in the experiment with W2 is “inactive”.
With `NC[C@@H]1O[C@H](O[C@H]2[C@H](O)[C@H](O[C@@H]3O[C@H](CO)[C@@H](O)[C@H](N)[C@@H]3O)[C@@H](N)C[C@H]2N)[C@@H](O)[C@H](O)[C@@H]1O`, the molecule was called inactive in experiment [1]. Also, the Potency entry in the experiment on 3D7, in the experiment on AS120, in the experiment on ATS189, in the experiment with CP185, in the experiment with CP191 and in the experiment with CP237 was “inactive” in each case. Moreover, the Potency result in the experiment with CP247, in the experiment with CP256, in the experiment with CP297, with CP315, in the experiment with CP329 and in the experiment with ECU was “inactive” in each case. Besides, the Potency entry in the experiment with JCK, in the experiment with N140, with PAD, in the experiment with PC49, with TAB113 and in the experiment with W2 was “inactive” each time.
Turning to `CCN(CC)CCOC(=O)[C@@H](Cc1cccc2ccccc12)C[C@@H]1CCCO1`, in [1], the molecule was classed as inactive. Besides, the Potency entry (in experiment [2]; in the experiment on 3D7; in the experiment with AS120; in the experiment with ATS189; in the experiment with CP185; with CP191) was “inactive” throughout. Further, the Potency entry with CP237, in the experiment on CP247, with CP256, with CP297, in the experiment on CP315 and in the experiment with CP329 was “inactive” each time. The Potency entry in the experiment on ECU, in the experiment with JCK, in the experiment with N140, in the experiment on PAD, in the experiment with PC49 and with TAB113 was “inactive” in each case. Besides, in the experiment with W2, the Potency was 2.28 µM (active).
Turning to `CO[C@]1(NC(=O)[C@H](C(=O)O)c2ccc(O)cc2)C(=O)N2C(C(=O)O)=C(CSc3nnnn3C)CO[C@H]21`, the result in experiment [1] was inactive. The Potency entry (in experiment [2]; in the experiment with 3D7; in the experiment with AS120; in the experiment with ATS189; in the experiment on CP185; in the experiment on CP191) was “inactive” each time. The Potency result with CP237, in the experiment on CP247, with CP256, in the experiment with CP297, in the experiment with CP329 and in the experiment with ECU was “inactive” throughout. In addition, the Potency result in the experiment on JCK, in the experiment on N140, in the experiment with PAD, in the experiment on PC49, in the experiment on TAB113 and in the experiment on W2 was “inactive” each time.
For the molecule `CN[C@H]1[C@@H](O)[C@@H](NC)[C@@H]2O[C@@]3(O)C(=O)C[C@@H](C)O[C@H]3O[C@H]2[C@H]1O`, the molecule was classed as inactive in [1]. The Potency entry (in experiment [2]; in the experiment on 3D7; in the experiment on AS120; in the experiment on ATS189; with CP185; in the experiment on CP191) was “inactive” throughout. The Potency result in the experiment on CP237, in the experiment on CP247, in the experiment on CP256, with CP297, in the experiment on CP315 and in the experiment on CP329 was “inactive” in each case. Besides, the Potency result with ECU, in the experiment with JCK, in the experiment on N140, with PAD, in the experiment with PC49 and in the experiment with TAB113 was “inactive” in each case. Further, in the experiment with W2, the Potency entry was “inactive”.
Turning to `CCC(=O)OCC(=O)[C@@]1(OC(=O)CC)[C@H](C)C[C@@H]2[C@@H]3[C@H]([C@@H](O)C[C@@]21C)[C@]1(C)C=CC(=O)C=C1C[C@@H]3Cl`, the result in experiment [1] was inactive. Moreover, the Potency entry (in experiment [2]; in the experiment on CP185; in the experiment with CP315; with CP329) was “inactive” in each case. Further, the Potency is 5.1 µM (active) with CP297 and 1.61 µM (active) with W2.
